# Results filed as inconclusive are left out. Entries that show only a call come without a potency. Some compounds were tested as several samples or in several runs, with calls that do not always agree. Calls of active or inactive are those of the source. Unless noted, calls come from the whole dose curve; as a rule, active = well fitted curve in the direction sought with a large enough effect; inconclusive = small, poorly fitted or top-dose-only effect, or another doubt; inactive = no such curve, though single readings can be large; an effect the other way counts as inactive or inconclusive.
# What was measured:
# [1] = Confirmation and Secondary Assay for Modulators of Hemoglobin Beta Chain Splicing at IVS2 654 locus (AID 910);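 note: HeLa cells stably carrying EGFP split by mutant beta-globin IVS2-654 intron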
# Outline: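 HeLa cells stably expressing EGFP interrupted by β-globin IVS2-654 intron, seeded overnight in Opti-MEM/2% FCS, then treated 2 days at 37 °C. Restored splicing read as total peak GFP intensity per well by laser scanning cytometry (488 nm excitation, 500–520 nm emission); 500 nM antisense PNA as control.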
# [2] = Confirmation and Secondary Assay for Modulators of Hemoglobin Beta Chain Splicing at IVS2 705 locus (AID 930);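 note: HeLa cells stably expressing the EGFP-705 splicing reporter; GFP fluorescence per well restored by corrected splicing of the IVS2-705 intron in EGFP; series mostly up to about 46 µM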
# Outline: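 Per-well GFP, captured at 1 x 8 µm resolution with 488 nm excitation, served as the read-out for HeLa EGFP-705 cells incubated 2 days with test compound versus DMSO.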
# [3] = biological target: Cytochrome P450 3A4 (Homo sapiens) (UniProt P08684); assay: qHTS Assay for Inhibitors and Substrates of Cytochrome P450 3A4 (AID 884); note: nearly all actives have a fitted effect of over 50% in size; note: potency is the fitted concentration of half-maximal effect
# Outline: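 20 nM human CYP3A4 with 25 uM Luciferin-PPXE (at KM) in 200 mM KPO4, preincubated 10 min with compound; NADPH regeneration started a 60 min RT reaction. Luciferin detected by luminescence, normalized to 57 uM ketoconazole as full inhibition.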
# [4] = biological target: Cytochrome P450 2D6 (Homo sapiens) (UniProt P10635); assay: qHTS Assay for Inhibitors and Substrates of Cytochrome P450 2D6 (AID 891); note: potency is the fitted concentration of half-maximal effect; nearly all actives have a fitted effect of over 60% in size
# Outline: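 Human CYP2D6 (5 nM) with 30 uM Luciferin-ME EGE (at Km) in 100 mM KPO4, compound preincubated 10 min, then NADPH regeneration system for 60 min at room temperature. Luciferin read by luminescence; normalized to 1.43 uM quinidine.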
# [5] = biological target: Muscarinic acetylcholine receptor M1 (Rattus norvegicus) (UniProt P08482); assay: qHTS Assay for Antagonists of Acetylcholine Muscarinic M1 Receptor: Measurement of IP-One Response (AID 944); note: potency is the fitted concentration of half-maximal effect; nearly all actives have a fitted effect of over 75% in size
# Outline: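 M1-CHO (rat), 2000 cells/well, overnight recovery; cpd 10 min; carbachol EC80 (200 nM), 30 min, HEPES buffer + 50 mM LiCl pH 7.4; IP-One HTRF, Ex 337, Em 620/665 nm.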
# [6] = biological target: Cytochrome P450 3A4 (Homo sapiens) (UniProt P08684); assay: qHTS Assay for Activators of Cytochrome P450 3A4 (AID 885); note: nearly all actives have a fitted effect of over 65% in size
# Outline: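 20nM CYP3A4 + 25uM Luciferin-PPXE (=KM), 200mM KPO4; cpd 10 min RT; NADPH regen, 60 min RT; stop w/ detection buffer, 20 min; luminescence. Normalized to 57 uM ketoconazole.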
# [7] = biological target: Cytochrome P450 2C9 (Homo sapiens) (UniProt P11712); assay: qHTS Assay for Inhibitors and Substrates of Cytochrome P450 2C9 (AID 883); note: nearly all actives have a fitted effect of over 60% in size
# Outline: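 10nM CYP2C9 + 100uM Luciferin-H (=KM), 25mM KPO4; cpd 10 min 37C; NADPH regen, 60 min 37C; stop/detect with P450 Glo-Buffer 20 min; luminescence. Norm. to 57uM sulphaphenazole as full inhibition.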
# [8] = biological target: Cytochrome P450 2C19 (Homo sapiens) (UniProt P33261); assay: qHTS Assay for Inhibitors and Substrates of Cytochrome P450 2C19 (AID 899); note: nearly all actives have a fitted effect of over 60% in size; note: potency is the fitted concentration of half-maximal effect
# Outline: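 Luminescent read-out of luciferin formed from Luciferin-H EGE (10uM, equal to KM). Enzyme 5nM in 50mM KPO4; compound added, 10 min at 37C, then NADPH regenerating system for 60 min at 37C. Full inhibition defined by 57uM ketoconazole.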
# [9] = qHTS Assay for Identification of Small Molecule Antagonists for NFkB Signaling Pathway (AID 895; active = well fitted inhibition curve with a large enough effect in the signal ratio, with a control signal flat, not every such curve was filed as active; the % refers to the signal ratio)
# Outline: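 ME-180 NFkB-bla cells (beta-lactamase under NFkB response element), plated overnight, treated with compound then 10 pM TNF alpha (about EC50) for 5 hrs at 37 C. LiveBLAzer FRET read at 460/530 nm emission, 405 nm excitation.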
# [10] = qHTS Assay for Identification of Small Molecule Antagonists for Thrombopoietin (TPO) Signaling Pathway (AID 918); details: TPO-dependent cell signaling reporter, antagonist mode; note: potency is the fitted concentration of half-maximal effect; nearly all actives have a fitted effect of over 60% in size
# Outline: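 Ba/F3 (murine, hTPO-R, GPIIb-luc reporter); overnight IL-3 withdrawal; cpd + TPO 26 pM final (EC50); 24 h 37 C/5% CO2; Steadylite luminescence after 10 min RT.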
# [11] = biological target: Pyruvate kinase (Leishmania mexicana) (UniProt Q27686); assay: qHTS Validation Assay for Inhibitors of Leishmania Mexicana Pyruvate Kinase (AID 945)
# Outline: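 An endpoint luciferase assay: 0.2 nM LmPYK E451W turns over 0.5 mM PEP with 0.1 mM ADP for 1 h at room temperature, pH 7.2, before PKLight addition. Values are normalized to DMSO-only wells.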
# Chain of Cytochrome P450 3A4 (Homo sapiens) (P08684 whole entry, looked up): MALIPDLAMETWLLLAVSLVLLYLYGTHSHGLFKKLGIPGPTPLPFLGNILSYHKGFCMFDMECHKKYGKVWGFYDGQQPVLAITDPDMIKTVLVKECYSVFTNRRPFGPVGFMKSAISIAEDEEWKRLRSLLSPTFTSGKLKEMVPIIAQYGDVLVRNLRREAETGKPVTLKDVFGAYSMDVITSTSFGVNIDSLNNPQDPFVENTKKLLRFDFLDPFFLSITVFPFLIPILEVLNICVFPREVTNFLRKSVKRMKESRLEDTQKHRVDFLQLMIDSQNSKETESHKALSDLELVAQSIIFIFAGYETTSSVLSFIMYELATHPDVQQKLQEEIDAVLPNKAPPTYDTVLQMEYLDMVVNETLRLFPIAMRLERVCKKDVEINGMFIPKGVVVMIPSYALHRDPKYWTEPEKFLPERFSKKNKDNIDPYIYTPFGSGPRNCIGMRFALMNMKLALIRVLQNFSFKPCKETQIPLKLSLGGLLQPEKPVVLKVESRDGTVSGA
# Chain of Cytochrome P450 2C19 (Homo sapiens) (P33261 whole entry, looked up): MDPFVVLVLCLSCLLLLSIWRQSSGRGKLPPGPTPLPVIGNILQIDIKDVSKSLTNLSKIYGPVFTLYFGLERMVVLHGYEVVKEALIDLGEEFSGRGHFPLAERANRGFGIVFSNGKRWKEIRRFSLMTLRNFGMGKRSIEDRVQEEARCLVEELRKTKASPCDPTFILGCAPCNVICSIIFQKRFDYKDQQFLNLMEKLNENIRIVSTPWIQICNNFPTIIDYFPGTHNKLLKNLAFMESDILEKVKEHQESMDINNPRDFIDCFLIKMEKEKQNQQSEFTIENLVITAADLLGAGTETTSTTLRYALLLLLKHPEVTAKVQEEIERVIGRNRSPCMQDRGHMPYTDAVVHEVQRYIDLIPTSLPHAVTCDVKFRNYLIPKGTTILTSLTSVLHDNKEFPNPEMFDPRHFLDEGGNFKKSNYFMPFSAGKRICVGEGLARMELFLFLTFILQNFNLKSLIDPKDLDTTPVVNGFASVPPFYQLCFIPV
# Chain of Cytochrome P450 2D6 (Homo sapiens) (P10635 whole entry, looked up): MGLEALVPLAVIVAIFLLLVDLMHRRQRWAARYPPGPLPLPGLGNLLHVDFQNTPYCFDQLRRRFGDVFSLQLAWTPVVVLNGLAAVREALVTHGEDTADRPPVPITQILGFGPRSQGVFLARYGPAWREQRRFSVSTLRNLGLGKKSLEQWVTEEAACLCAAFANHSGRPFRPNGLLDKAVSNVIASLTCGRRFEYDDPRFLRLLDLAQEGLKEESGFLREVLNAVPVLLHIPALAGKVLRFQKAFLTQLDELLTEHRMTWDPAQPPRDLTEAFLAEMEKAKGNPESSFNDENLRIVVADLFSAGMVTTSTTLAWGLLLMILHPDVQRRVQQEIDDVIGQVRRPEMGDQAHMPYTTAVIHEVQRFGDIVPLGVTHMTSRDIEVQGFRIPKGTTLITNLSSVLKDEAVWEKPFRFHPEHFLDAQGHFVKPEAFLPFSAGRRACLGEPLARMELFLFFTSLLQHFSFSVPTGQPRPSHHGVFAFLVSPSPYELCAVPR
# Chain of Muscarinic acetylcholine receptor M1 (Rattus norvegicus) (P08482 whole entry, looked up): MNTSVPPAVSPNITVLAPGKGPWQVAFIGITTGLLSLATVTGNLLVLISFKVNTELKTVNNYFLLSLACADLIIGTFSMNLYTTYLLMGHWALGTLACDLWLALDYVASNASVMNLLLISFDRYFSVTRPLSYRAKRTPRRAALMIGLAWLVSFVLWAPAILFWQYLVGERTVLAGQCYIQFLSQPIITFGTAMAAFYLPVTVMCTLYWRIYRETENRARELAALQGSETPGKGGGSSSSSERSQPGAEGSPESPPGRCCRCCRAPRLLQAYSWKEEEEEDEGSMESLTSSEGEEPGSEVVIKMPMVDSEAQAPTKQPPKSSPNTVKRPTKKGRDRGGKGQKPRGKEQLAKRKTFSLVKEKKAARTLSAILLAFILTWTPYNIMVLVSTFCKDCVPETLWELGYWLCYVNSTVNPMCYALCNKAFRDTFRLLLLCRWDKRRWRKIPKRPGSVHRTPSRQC
# Chain of Cytochrome P450 2C9 (Homo sapiens) (P11712 whole entry, looked up): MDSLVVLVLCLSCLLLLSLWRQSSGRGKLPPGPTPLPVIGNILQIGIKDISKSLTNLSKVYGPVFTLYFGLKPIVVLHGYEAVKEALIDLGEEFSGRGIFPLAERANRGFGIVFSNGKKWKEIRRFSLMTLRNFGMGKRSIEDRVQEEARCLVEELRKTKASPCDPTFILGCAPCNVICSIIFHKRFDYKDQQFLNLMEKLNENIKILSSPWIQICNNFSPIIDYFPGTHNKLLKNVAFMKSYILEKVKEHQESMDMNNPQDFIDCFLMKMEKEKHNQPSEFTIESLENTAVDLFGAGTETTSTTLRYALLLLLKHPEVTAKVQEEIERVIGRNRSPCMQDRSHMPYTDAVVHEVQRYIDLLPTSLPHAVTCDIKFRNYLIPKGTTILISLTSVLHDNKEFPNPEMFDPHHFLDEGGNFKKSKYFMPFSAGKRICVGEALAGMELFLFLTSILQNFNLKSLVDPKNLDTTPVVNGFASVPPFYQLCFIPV
# Chain of Pyruvate kinase (Leishmania mexicana) (Q27686 2-499 E452W): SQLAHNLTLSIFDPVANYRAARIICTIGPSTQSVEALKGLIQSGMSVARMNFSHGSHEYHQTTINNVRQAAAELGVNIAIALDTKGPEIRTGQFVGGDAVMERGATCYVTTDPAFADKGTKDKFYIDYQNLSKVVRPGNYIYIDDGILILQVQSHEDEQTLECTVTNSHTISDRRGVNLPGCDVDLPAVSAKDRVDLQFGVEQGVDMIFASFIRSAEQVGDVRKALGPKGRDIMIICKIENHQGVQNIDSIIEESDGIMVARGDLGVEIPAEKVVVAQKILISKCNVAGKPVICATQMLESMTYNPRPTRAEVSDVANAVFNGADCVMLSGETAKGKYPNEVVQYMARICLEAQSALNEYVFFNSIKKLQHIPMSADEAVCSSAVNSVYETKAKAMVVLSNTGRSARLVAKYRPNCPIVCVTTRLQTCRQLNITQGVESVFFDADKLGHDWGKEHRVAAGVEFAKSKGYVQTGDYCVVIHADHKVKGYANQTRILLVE
smiles,measurement,setting,value
CC(C)=CCOc1c2occc2cc2ccc(=O)oc12,outcome,[1],inactive
same,outcome,[2],inactive
Cc1ccc(-c2nc3ccc(C)cn3c2CC(=O)N(C)C)cc1,outcome,[1],inactive
same,outcome,[2],inactive
CC(CCc1ccccc1)NC(C)C(O)c1ccc(O)cc1 (stereo unspecified),Potency,[3],inactive
same,outcome,[1],inactive
same,outcome,[2],inactive
Cc1nc2n(c(=O)c1CCN1CCC(c3noc4cc(F)ccc34)CC1)CCCC2,Potency,[4],3.16 µM (active)
same,Potency,[5],12.6 µM (active)
CC(C)CC(N(C)C)C1(c2ccc(Cl)cc2)CCC1 (stereo unspecified),outcome,[6],inactive
same,outcome,[1],inactive
same,outcome,[2],inactive
CCCN(CCC)CCc1cccc2c1CC(=O)N2,Potency,[7],inactive
same,Potency,[4],3.16 µM (active)
same,Potency,[8],inactive
Cc1c(OCC(F)(F)F)ccnc1CS(=O)c1nc2ccccc2[nH]1 (stereo unspecified),Potency,[4],31.6 µM (active)
CN1C[C@H](CNC(=O)OCc2ccccc2)C[C@@H]2c3cccc4c3c(cn4C)C[C@H]21,Potency,[9],inactive
same,Potency,[10],10 µM (active)
same,Potency,[5],15.8 µM (active)
same,outcome,[11],inactive
CCOC(=O)c1ncn2c1CN(C)C(=O)c1cc(F)ccc1-2,Potency,[8],1.58 µM (active)
CCC(COC(=O)c1cc(OC)c(OC)c(OC)c1)(c1ccccc1)N(C)C (stereo unspecified),outcome,[1],inactive
same,outcome,[2],inactive
CC(C)C(=O)Nc1ccc([N+](=O)[O-])c(C(F)(F)F)c1,Potency,[8],inactive
NCCc1cc(O)c(O)cc1O,Potency,[3],inactive
same,outcome,[1],inactive
same,outcome,[2],inactive
CC[N+]1(C)CCCC(OC(=O)C(O)(c2ccccc2)c2ccccc2)C1 (stereo unspecified),Potency,[3],inactive
same,outcome,[1],inactive
same,outcome,[2],inactive
Cc1cc(SCc2sc(-c3ccc(C(F)(F)F)c(F)c3)nc2C)ccc1OCC(=O)O,Potency,[3],7.94 µM (active)
same,outcome,[6],inactive
CN(C)CCC=C1c2ccccc2CCc2ccccc21,Potency,[4],7.94 µM (active)
CC(=O)Nc1cc([As](=O)(O)O)ccc1O,Potency,[3],inactive
same,outcome,[1],inactive
same,outcome,[2],inactive

# Reference: PubChem BioAssay (NCATS)
